Results on 39 compounds are retold here after PubChem BioAssay.

Values without a mark were called inactive. How the calls were made is not given here.

For the assay, the system named is Aerobactin synthetase IucA (Klebsiella pneumoniae hvKP1). In words: IucA enzyme inhibition, primary screen, biochemical, Spectrum library (AID 1346200).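 Further: 100% = wells without compound and 0% = wells lacking enzyme.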 Conditions: malachite green pyrophosphate, A620, at 8 µM, active compounds read low.
Regarding `O=C(/C=C/c1ccccc1)c1ccc(O)cc1O`, the activity remaining is 96.4%.

Regarding `CC(C)C(C)/C=C/C(C)[C@H]1CCC2C3=CCC4CC(=O)CC[C@]4(C)C3CC[C@@]21C` (some centres undefined), the activity remaining was 92.7%.

For `C[C@@H]1O[C@@H](OC[C@H]2OC(Oc3c(-c4ccc(O)c(O)c4)oc4cc(O)cc(O)c4c3=O)[C@H](O)[C@@H](O)[C@@H]2O)[C@H](O)[C@H](O)[C@H]1O` (some centres undefined), the activity remaining is 101%.

As for `O=C(NC1CCCCC1)NC1CCCCC1`, the activity remaining is 71.2%.

Consider `COc1cc2c(cc1OC)-c1c(oc3cc(O)cc(O)c3c1=O)CO2`, for which the activity remaining is 90.7%.

Take `CCOC(=O)C(Cc1ccc(O)cc1)NC(C)=O` (centres undefined): the activity remaining is 98.7%.

As to `C[C@@H]1CC2C3C[C@H](F)C4=CC(=O)C=C[C@]4(C)[C@@]3(F)[C@@H](O)C[C@]2(C)[C@@]1(O)C(=O)COC(=O)C(C)(C)C` (some centres undefined), the activity remaining is 98.9%.

Consider `Cc1cc(NC(=O)C2=C(O)c3ccccc3S(=O)(=O)N2C)no1`, for which the activity remaining is 94.1%.

With `C[C@H]1[C@H]2CCC3C4CC=C5C[C@@H](N(C)C)CC[C@]5(C)C4CC[C@@]32CN1C` (some centres undefined), the activity remaining was 119%.

Turning to `COc1ccc(-c2cc(=O)c3ccccc3o2)cc1`, the activity remaining is 114%.

With `CN(C)CCOC(=O)C(c1ccccc1)C1(O)CCCC1` (centres undefined), the activity remaining is 115%.

Take `O=C(O)/C=C/C=C/c1ccccc1`: the activity remaining is 103%.

Turning to `CC(=O)OCC[N+](C)(C)C`, the activity remaining was 118%.

For `O=c1cc(-c2ccc(O)cc2)oc2cc(O[C@@H]3O[C@H](CO)[C@@H](O)[C@H](O)[C@H]3O[C@@H]3OC[C@](O)(CO)[C@H]3O)cc(O)c12`, the activity remaining was 103%.

With `CCCCN(CCCC)CCCOC(=O)c1ccc(N)cc1`, the activity remaining is 90%.

Regarding `CC1(C)C=CC(=O)[C@@]2(C)C1CC(=O)[C@]1(C)C2CC[C@@]2(C)[C@H](c3ccoc3)OC(=O)C3OC321` (some centres undefined), the activity remaining was 123%.

Turning to `CC(C)c1ccc2c(c1)CCC1C(C)(C(N)=O)CCCC21C` (centres undefined), the activity remaining is 103%.

On to `Oc1c(Br)cc(Br)c2cccnc12`, for which the activity remaining is 113%.

As to `OCCN1C[C@@H](O)[C@@H](O)C(O)C1CO` (some centres undefined), the activity remaining is 114%.

In the case of `COc1c(OC)c2occc2c2oc(=O)ccc12`, the activity remaining is 122%.

For `CC(=O)c1ccc2c(c1)N(CCCN(C)C)c1ccccc1S2`, the activity remaining was 104%.

`CN1CCC(=C2c3ccccc3CCc3sccc32)CC1`: the activity remaining is 123%.

For `C=C1C2CC[C@@]3(C)[C@H](c4ccoc4)OC(=O)C[C@]13O[C@H]1CC(=O)C(C)(C)C(CC(=O)OC)C21C` (some centres undefined), the activity remaining is 124%.

Turning to `Cc1c(Cl)cccc1Nc1ccccc1C(=O)O`, the activity remaining was 82.9%.

As for `CC(C(=O)O)[C@H]1CCC2C3CC=C4C[C@@H](O)CC[C@]4(C)C3CC[C@@]21C` (some centres undefined), the activity remaining was 98.4%.

For `CC(NCCc1ccc(O)cc1)C(O)c1ccc(O)cc1` (centres undefined), the activity remaining was 115%.

As to `Cc1cc(C)cc(OCC2CNC(=O)O2)c1` (centres undefined), the activity remaining was 113%.

Turning to `CCCc1cc(C(N)=S)ccn1`, the activity remaining is 110%.

Turning to `COC(=O)C[C@H]1C(C)(C)C(=O)[C@@H]2CC3=C(CC[C@]4(C)C3=CC(=O)O[C@H]4c3ccoc3)C1(C)C2=O`, the activity remaining is 121%.

`CC(=O)O[C@@H]1C=C[C@@]2(C)C(C[C@@H](OC(C)=O)[C@@]3(C)C4=CC(=O)O[C@@H](c5ccoc5)[C@]4(C)CCC23)C1(C)C` (some centres undefined): the activity remaining was 82.6%.

Take `COc1cc(NC(C)CCCN)c2ncccc2c1` (centres undefined): the activity remaining was 123%.

In the case of `COc1cccc2c1CCC1=CC(=O)CC[C@@]12C`, the activity remaining is 111%.

As for `CC(=O)Oc1cc2c(c(C)c1OC(C)=O)CC1OC13[C@@]2(C)CC[C@@]1(C)C2C[C@](C)(C(=O)O)CC[C@]2(C)CC[C@]31C` (some centres undefined), the activity remaining was 101%.

Turning to `CC[C@@]1(O)C(=O)OCc2c1cc1n(c2=O)Cc2cc3cc(O)ccc3nc2-1`, the activity remaining was 117%.

Turning to `COc1ccc(-c2cc(=O)c3c(O)cc(O[C@H]4O[C@H](CO[C@@H]5O[C@@H](C)[C@H](O)[C@@H](O)[C@H]5O)[C@@H](O)[C@H](O)[C@H]4O)cc3o2)cc1`, the activity remaining was 101%.

For the compound `OC(CCN1CCCCC1)(c1ccccc1)c1ccccc1`, the activity remaining was 95.4%.

As to `COC(=O)C(N)CS` (centres undefined), the activity remaining is 122%.

Consider `COc1ccc(C(=O)CC(=O)c2ccc(C(C)(C)C)cc2)cc1`, for which the activity remaining was 104%.

Take `COC1C=CC23c4cc5c(cc4CN(C[C@H]2O)[C@@H]3C1)OCO5` (some centres undefined): the activity remaining is 110%.
